High-throughput results deposited in PubChem BioAssay by National Center for Advancing Translational Sciences (NCATS).
RORg inh – blocks mouse ROR gamma transcriptional activity. P51450. Drosophila S2 Gal4-RORgamma UAS-luciferase reporter, 20 h. Potency, µM (series often up to 53.6 µM), usual class: inhibitors. actives 5.4% (n = 310,000); note: nearly all actives have a fitted effect of over 60% in size
Target sequence (P51450 whole entry, looked up, the tested form may be a part): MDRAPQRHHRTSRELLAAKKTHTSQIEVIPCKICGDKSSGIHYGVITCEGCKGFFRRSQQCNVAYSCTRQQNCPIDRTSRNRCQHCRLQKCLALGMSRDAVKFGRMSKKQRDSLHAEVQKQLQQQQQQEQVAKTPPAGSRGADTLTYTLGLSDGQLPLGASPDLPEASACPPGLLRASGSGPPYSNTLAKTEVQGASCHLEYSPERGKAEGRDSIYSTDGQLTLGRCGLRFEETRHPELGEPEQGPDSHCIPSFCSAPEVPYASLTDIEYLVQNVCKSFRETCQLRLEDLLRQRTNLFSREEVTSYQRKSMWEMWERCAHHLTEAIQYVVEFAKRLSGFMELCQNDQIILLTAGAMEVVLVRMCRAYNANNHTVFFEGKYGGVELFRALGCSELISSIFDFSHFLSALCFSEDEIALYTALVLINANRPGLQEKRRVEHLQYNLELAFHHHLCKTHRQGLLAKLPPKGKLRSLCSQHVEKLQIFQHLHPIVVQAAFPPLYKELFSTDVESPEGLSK
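Using a luciferase readout, inhibitors were identified by reduced reporter activity in Drosophila cells coexpressing a copper-inducible Gal4–ROR gamma fusion and UAS-driven Photinus luciferase, incubated 20 hr after 700 uM copper sulfate.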
VP16 counter – Gal4-VP16 reporter inhibition counter-screen; Drosophila S2 Gal4-VP16 UAS-luciferase, luminescence, 20 h; Potency, µM (highest dose often 53.6 µM), usual class: inhibitors; actives 3.5% (n = 310,000); AID 2546;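 note: Gal4-VP16 expression switched on by copper sulfate through the metallothionein promoter; nearly all actives have a fitted effect of over 50% in size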
Coupling enz – counter-screen for Giardia aldolase inhibitors: coupling enzyme system. coupling enzyme system counterscreen, AmpLite Red fluorescence. activity change, negative = inhibition, % at 58.2 µM, hits read low. actives 0.67% (n = 290,000). AID 2472; in the data active = activity change below about -30%
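Compounds tested against the coupling enzymes alone at 57.5 uM final; readout was AmpLite Red fluorescence (525/598 nm) after 20 min at RT.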
TSHR antagonist – human thyrotropin receptor antagonism; P16473; TSHR-expressing cells, TSH-stimulated cAMP HTRF, 2 h; active compounds read low; activity change, negative = inhibition, % at 11.5 µM; actives 0.2% (n = 330,000);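 active = activity change below a set negative limit, meaning inhibition stronger than a set level, cut at about -70% in these data; inconclusive = activity change between two set negative limits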
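Inhibition of cAMP made by TSHR-expressing cells under TSH stimulation (4nM final, EC80; 2 h, 37 deg C) is quantified with a one-step lysis HTRF kit, anti-cAMP cryptate versus cAMP-d2.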
ELG1 DNA repair – inhibitors of ELG1-dependent DNA repair in HEK293T cells; HEK293T ELG1-luciferase reporter, luminescence, 16 h; DNA damage induced by 5-fluorouridine; Potency, µM (highest dose often 46.1 µM), actives largely listed as inhibitors; actives 2.3% (n = 330,000); AID 504467; note: nearly all actives have a fitted effect of over 55% in size
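HEK293T cells expressing luciferase-tagged ELG1 (2,000/well) received 5-Fluorouridine plus compound or DMSO for 16 hr at 37 °C. Luciferase was read by ONE-Glo luminescence after 30 min at room temperature.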
Each line names hits and unclear results; the compound was inactive in the other large screens; ! = not confirmed by another sample. A selection: hits, their analogues and other compounds. The true share with any hit is near 8%. Unless noted, calls come from the whole dose curve; as a rule, active = well fitted curve in the direction sought with a large enough effect; inconclusive = small, poorly fitted or top-dose-only effect, or another doubt; inactive = no such curve, though single readings can be large; an effect the other way counts as inactive or inconclusive.

O=[N+]([O-])c1cc(Cl)c(Cl)c(Cl)c1	none (no result: Coupling enz, TSHR antagonist, ELG1 DNA repair)
C=C(C)C1CCC(C)=CC1c1c(O)cc(O)cc1CCCCC (stereo not given)	RORg inh inconclusive (no result: TSHR antagonist, ELG1 DNA repair)
C[C@@H]1Cc2c(Cl)cc(C(=O)N[C@H](Cc3ccccc3)C(=O)O)c(O)c2C(=O)O1	RORg inh inconclusive, VP16 counter inconclusive (no result: TSHR antagonist, ELG1 DNA repair)
Cc1cc(=O)oc2cc(OCC(=O)N3C[C@H]4C[C@@H](C3)c3cccc(=O)n3C4)c(Cl)cc12	ELG1 DNA repair inconclusive
Cc1cccc(CN2CCCC(C(=O)c3ccc(C(F)(F)F)cc3)C2)n1 (stereo not given)	RORg inh 2.8µM, VP16 counter 7.9µM
COCCCn1c(N)c(C(=O)Nc2sc3c(c2C(=O)OC)CCCC3)c2nc3ccccc3nc21	none
Clc1ccc2ccccc2c1	none (no result: Coupling enz, TSHR antagonist, ELG1 DNA repair)
C[C@H]1C[C@H](C)C(=O)[C@@H]([C@H](O)CC2CC(=O)NC(=O)C2)C1	RORg inh inconclusive, VP16 counter inconclusive (no result: TSHR antagonist, ELG1 DNA repair)
CSc1ccccc1C(=O)C1CCCN(Cc2cccc(C)n2)C1 (stereo not given)	RORg inh 4.5µM, VP16 counter 20µM
O=c1c2ccccc2[nH]c(=S)n1-c1cccnc1	none
O=c1c2ccc(Cl)cc2[nH]c(=S)n1-c1cccnc1	RORg inh 14µM, VP16 counter inconclusive
CCOC(=O)N1CCN(C(=O)c2ccc3c(=O)n(CCC4=CCCCC4)c(=S)[nH]c3c2)CC1	VP16 counter 14µM, ELG1 DNA repair inconclusive
Oc1ccc(Cl)c(Cl)c1	none (no result: Coupling enz)
COc1ccc2[nH]c(C)c(CCNCc3cc(OC)c(OC)c(OC)c3)c2c1	RORg inh inconclusive, VP16 counter 18µM
C=C1C(O)[C@@H]2O[C@]3(CC[C@H](/C=C/C(C)[C@@H]4CC(C)=CC5(O[C@H](C[C@@](C)(O)C(=O)O)CCC5O)O4)O3)CC[C@H]2O[C@@H]1C(O)CC(C)[C@H]1OC2(CCCCO2)CCC1C (stereo not given in full)	TSHR antagonist -78, ELG1 DNA repair 0.052µM (no result: RORg inh, VP16 counter, Coupling enz)
COc1c(C(C)(C)C)cc([N+](=O)[O-])c(C)c1[N+](=O)[O-]	none (no result: Coupling enz, TSHR antagonist, ELG1 DNA repair)
ClC=CCl	none (no result: Coupling enz, TSHR antagonist, ELG1 DNA repair)
Cc1cccc(C)c1NC1=NCCCS1	RORg inh 10µM!
O=C(Nc1ccc(Oc2ccc(Cl)cc2)c(Cl)c1)c1cc(I)cc(I)c1O	RORg inh inconclusive, VP16 counter inconclusive, TSHR antagonist -94
C[C@H]1C[C@@H](C)C(=O)[C@@H]([C@H](O)CC2CC(=O)NC(=O)C2)C1	RORg inh 0.25µM!, VP16 counter 2.8µM!, ELG1 DNA repair 0.52µM
O=c1c2cc(Br)ccc2[nH]c(=S)n1-c1ccccc1	none
CC(C)[C@H](NC(=O)[C@H](CC(=O)O)NC(=O)[C@H](Cc1ccccc1)NC(=O)[C@@H](C)NC(=O)[C@@H](N)Cc1ccc(O)cc1)C(=O)N[C@H](C(=O)NCC(N)=O)C(C)C	none (no result: TSHR antagonist, ELG1 DNA repair)
O=c1c2ccccc2[nH]c(=S)n1-c1ccc(Br)cc1	RORg inh 0.89µM, VP16 counter 1.4µM, ELG1 DNA repair inconclusive
CC1CC(C)C(=O)[C@H](C(O)CC2CC(=O)NC(=O)C2)C1 (stereo not given in full)	RORg inh 0.32µM (no result: TSHR antagonist, ELG1 DNA repair)
CO/C1=C\C(C)=C\[C@@H](C)[C@@H](O)[C@@H](C)C/C(C)=C/C=C/[C@H](OC)[C@@H]([C@@H](C)[C@@H](O)[C@H](C)[C@@]2(O)C[C@@H](O)[C@H](C)C(C(C)C)O2)OC1=O (stereo not given in full)	RORg inh 6.3µM, VP16 counter 7.1µM (no result: TSHR antagonist, ELG1 DNA repair)
CCN(CC)C(=O)c1ccc(NC(=O)CCCSc2ccccc2)cc1	none
CCCCCC[C@H]1C(=O)O[C@H](C)[C@H](NC(=O)c2cccc(NC=O)c2O)C(=O)O[C@@H](C)[C@@H]1OC(=O)CC(C)C	RORg inh inconclusive (no result: TSHR antagonist, ELG1 DNA repair)
CCOC(=O)CN1C(=O)CC(C[C@@H](O)C2C[C@@H](C)C[C@H](C)C2=O)CC1=O (stereo not given in full)	none (no result: TSHR antagonist, ELG1 DNA repair)
N#CC(C#N)=NNc1cccc(Cl)c1	RORg inh 1.1µM, VP16 counter 0.63µM (no result: TSHR antagonist, ELG1 DNA repair)
CCC(C)NC(=O)c1c(N)n(CCCOC)c2nc3ccccc3nc12 (stereo not given)	Coupling enz -34, ELG1 DNA repair 16µM
Oc1cc[c]([Hg][Cl])cc1	RORg inh 2.5µM, VP16 counter 2.8µM (no result: Coupling enz, TSHR antagonist, ELG1 DNA repair)
Cc1cc(=O)oc2cc(OCC(=O)N3CCN(C(C)c4ccccc4)CC3)c(Cl)cc12 (stereo not given)	ELG1 DNA repair 21µM (no result: RORg inh, VP16 counter, Coupling enz)
Cc1ccc(-c2nc3ccccc3c(=O)n2-c2nccs2)cc1	RORg inh 5.6µM, VP16 counter 11µM
CCCCCCCC/C=C\CCCCCCCC(=O)OC[C@@H](COP(O)(O)=S)OC	none (no result: TSHR antagonist, ELG1 DNA repair)
COc1cccc(-n2c(=S)[nH]c3ccccc3c2=O)c1	RORg inh 4.5µM, VP16 counter inconclusive, ELG1 DNA repair inconclusive
C=C(CC1(C(C)NP(=O)(c2ccccc2)c2ccccc2)CC1)c1ccccc1 (stereo not given)	none (no result: TSHR antagonist, ELG1 DNA repair)
COc1ccc(CN2CCCC(C(=O)c3ccccc3SC)C2)cc1O (stereo not given)	none
COCCCn1c(N)c(C(=O)OC(C)COC)c2nc3ccccc3nc21 (stereo not given)	ELG1 DNA repair inconclusive
Cc1ccc(C(=O)NC(=S)NNS(=O)(=O)c2ccc(C)cc2)cc1	RORg inh 5.6µM, VP16 counter inconclusive
CCCCCCn1c(O)c(C=NC2CCN(Cc3ccccc3)CC2)c(=O)[nH]c1=O	ELG1 DNA repair 21µM
CC(C)=CCCC1(C)C=Cc2c(O)c3c(c(CC=C(C)C)c2O1)OC12C(CC4CC1C(C)(C)OC2(C/C=C(/C)C(=O)O)C4O)C3=O (stereo not given)	none (no result: TSHR antagonist, ELG1 DNA repair)
O=c1[nH]c2ccccc2c(=O)n1-c1cccc(Cl)c1	none
O=c1c2ccccc2nc(-c2ccco2)n1-c1nccs1	none
N#CC(C#N)=NNc1ccc(S(=O)(=O)N2CCCC2)cc1	RORg inh inconclusive, VP16 counter inconclusive
COC(=O)c1cc(Oc2ccc(Cl)cc2Cl)ccc1[N+](=O)[O-]	RORg inh inconclusive (no result: TSHR antagonist, ELG1 DNA repair)
COc1ccc2[nH]c(C)c(CCNCc3cc(OC)c4c(c3)OCO4)c2c1	ELG1 DNA repair inconclusive (no result: RORg inh, VP16 counter, Coupling enz)
CC[C@H](C)[C@H](NC(=O)CN)C(=O)N[C@@H](CC(C)C)C(=O)NCC(=O)N[C@@H](Cc1ccccc1)C(=O)N[C@H](C(=O)N[C@@H](Cc1ccccc1)C(=O)N[C@H](C(=O)N[C@@H](CC(C)C)C(=O)O)[C@@H](C)O)C(C)C	none (no result: TSHR antagonist, ELG1 DNA repair)
CCN(N=O)C(N)=O	none (no result: Coupling enz, TSHR antagonist, ELG1 DNA repair)
CCN(CC)C(=O)c1ccc(NC(=O)Nc2ccccc2F)cc1	RORg inh 11µM, VP16 counter inconclusive, ELG1 DNA repair inconclusive
C=CCn1c(-c2ccc([N+](=O)[O-])cc2)n[nH]c1=S	RORg inh 11µM, VP16 counter inconclusive
COCCCn1c(N)c(C(=O)Nc2ccccc2)c2nc3ccccc3nc21	ELG1 DNA repair 16µM
